Laboratory results taken from PubChem BioAssay AID1053205 (Broad Institute, 2014).
Measured potencies and affinities stand elsewhere. Records with an inconclusive call do not appear. Calls of active or inactive are those of the source.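 Rule for the calls: active = compounds lowering the FRET ratio whose fitted half-maximal concentration is at most twice their top tested dose; inconclusive = flat partial drop between 30 and 70 percent, or bad fit; inactive = the rest.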

Target: Voltage-dependent L-type calcium channel subunit alpha-1D (Homo sapiens) (UniProt Q01668)
Sequence (Q01668 whole entry, looked up): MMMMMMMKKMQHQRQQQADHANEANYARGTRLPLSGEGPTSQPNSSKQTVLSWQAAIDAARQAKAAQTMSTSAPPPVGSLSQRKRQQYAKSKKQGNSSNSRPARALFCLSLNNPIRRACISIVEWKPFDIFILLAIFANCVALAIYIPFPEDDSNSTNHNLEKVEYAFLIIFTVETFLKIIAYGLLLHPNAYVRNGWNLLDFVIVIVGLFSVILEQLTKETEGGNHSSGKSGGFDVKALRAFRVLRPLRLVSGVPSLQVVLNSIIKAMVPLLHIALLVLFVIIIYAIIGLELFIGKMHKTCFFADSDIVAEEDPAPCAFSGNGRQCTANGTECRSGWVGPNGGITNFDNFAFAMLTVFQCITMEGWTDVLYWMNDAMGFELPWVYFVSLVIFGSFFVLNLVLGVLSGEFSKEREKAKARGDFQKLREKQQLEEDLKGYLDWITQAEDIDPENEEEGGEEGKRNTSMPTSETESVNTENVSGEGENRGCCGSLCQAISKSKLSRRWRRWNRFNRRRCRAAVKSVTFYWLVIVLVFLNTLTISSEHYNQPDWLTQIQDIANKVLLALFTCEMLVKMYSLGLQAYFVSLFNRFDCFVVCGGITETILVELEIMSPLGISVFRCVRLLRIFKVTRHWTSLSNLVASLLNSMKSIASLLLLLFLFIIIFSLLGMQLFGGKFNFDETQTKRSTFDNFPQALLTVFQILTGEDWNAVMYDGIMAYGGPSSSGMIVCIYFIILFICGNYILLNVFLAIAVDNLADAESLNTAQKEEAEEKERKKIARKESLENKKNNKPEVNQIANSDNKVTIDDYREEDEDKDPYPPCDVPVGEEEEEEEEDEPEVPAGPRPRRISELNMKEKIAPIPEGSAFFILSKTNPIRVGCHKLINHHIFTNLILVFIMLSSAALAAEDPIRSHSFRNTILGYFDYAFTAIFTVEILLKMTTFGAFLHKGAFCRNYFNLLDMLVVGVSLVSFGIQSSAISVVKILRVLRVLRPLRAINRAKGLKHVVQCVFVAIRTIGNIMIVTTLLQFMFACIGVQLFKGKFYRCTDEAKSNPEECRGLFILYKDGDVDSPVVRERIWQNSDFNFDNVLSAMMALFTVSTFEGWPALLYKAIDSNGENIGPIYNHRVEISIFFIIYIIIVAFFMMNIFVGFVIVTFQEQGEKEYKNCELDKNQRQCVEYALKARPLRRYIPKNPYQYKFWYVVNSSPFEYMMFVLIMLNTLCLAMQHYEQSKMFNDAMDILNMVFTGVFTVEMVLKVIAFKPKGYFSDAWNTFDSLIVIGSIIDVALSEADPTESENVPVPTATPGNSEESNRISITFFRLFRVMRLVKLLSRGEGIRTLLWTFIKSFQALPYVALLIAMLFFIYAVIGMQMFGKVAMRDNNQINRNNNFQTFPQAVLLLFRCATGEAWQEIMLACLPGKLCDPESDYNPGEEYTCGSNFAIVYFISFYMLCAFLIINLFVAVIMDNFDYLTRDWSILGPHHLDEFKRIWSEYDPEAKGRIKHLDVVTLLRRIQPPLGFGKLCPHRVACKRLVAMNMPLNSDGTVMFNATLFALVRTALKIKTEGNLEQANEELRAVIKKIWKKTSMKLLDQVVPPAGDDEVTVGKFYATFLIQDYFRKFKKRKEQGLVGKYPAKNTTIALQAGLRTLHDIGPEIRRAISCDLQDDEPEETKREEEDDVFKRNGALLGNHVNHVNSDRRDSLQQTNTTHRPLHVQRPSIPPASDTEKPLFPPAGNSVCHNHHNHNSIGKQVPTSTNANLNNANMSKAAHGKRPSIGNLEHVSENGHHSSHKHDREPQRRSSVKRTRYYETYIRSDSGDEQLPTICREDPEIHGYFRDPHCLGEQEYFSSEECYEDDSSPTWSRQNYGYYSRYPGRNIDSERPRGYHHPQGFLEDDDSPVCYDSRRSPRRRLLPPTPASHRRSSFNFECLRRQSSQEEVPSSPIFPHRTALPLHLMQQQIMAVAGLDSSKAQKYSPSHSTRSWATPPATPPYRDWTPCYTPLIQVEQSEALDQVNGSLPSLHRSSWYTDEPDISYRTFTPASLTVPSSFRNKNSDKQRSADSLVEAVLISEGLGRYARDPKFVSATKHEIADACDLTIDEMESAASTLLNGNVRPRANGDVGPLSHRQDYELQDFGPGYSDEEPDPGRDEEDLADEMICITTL
Experiment: inhibitors of CaV1.3 ICDI-IQ binding, dose response, cell-based, HEK293, YFP-IQ/CFP-ICDI FRET, cherry-picks (AID 1053205)

SMILES | outcome
N#CC1=C(N)Oc2cc(O)ccc2C1c1ccc2c(c1)OCO2 (configuration not stated) | inactive
CC(C)OP(=O)(O)NC(=O)c1ccccc1 | inactive
